# Laboratory results from ChEMBL document CHEMBL3988442, “University of Dundee, Small-Polar-MMV Screening Library” (2021).
# The whole screen tested about 48,000 compounds, of which about 13,000 (27%) showed an effect of 50% or more. This is one part of the list.
# System: Wolbachia pipientis
# Assay: Anti-Wolbachia Cell-Based Screen
# Type: functional
# Parameters: scale not given: in the data most compounds retested in dose-response had high values
# Settings: 5 µM
row,SMILES,Percent Effect [%]
1,C[C@@H]1CN(Cc2nc(C(N)=O)no2)CC[C@@]1(O)C1CCOCC1,-5.887
2,Cc1nn(C)cc1S(=O)(=O)N(C)[C@@H]1CCC[C@@H](n2ccnc2)[C@@H]1O,94.74
3,O=C(c1cccc(CNS(=O)(=O)c2ccc(F)cc2)c1)N1CCCC1,130.7
4,Cc1cc(CN(C)CC2(O)CCCN(CCC3CCCCC3)C2=O)no1 (stereo not drawn),-6.768
5,CN(C)C[C@H]1C[C@@H](CO)CN(C(=O)c2cc(=O)[nH]c3cc(F)ccc23)C1,-10.33
6,CCOc1ccc(NC(=O)C2OC(c3cccs3)=NN2C(C)=O)cc1 (stereo not drawn),122.8
7,CC(=O)Nc1nc(C(=O)N2CCCC2Cn2cccn2)cs1 (stereo not drawn),136.5
8,CCC(O)c1nc2c([nH]1)CC(C)(C)CNC2=O (stereo not drawn),130.2
9,Cc1nc(N2CCC3(CCCN(CCO)C3=O)C2)c2sccc2n1 (stereo not drawn),-11.1
10,Cc1ccc(CN2CCc3c(nnn3C)C2COCc2ccccc2)s1.O=C(O)C(F)(F)F (stereo not drawn),-9.551
11,O=C(NS(=O)(=O)c1cc(Cl)sc1Cl)c1cccc2c1OCCO2,-19.53
12,CC1CCCN(CCNC(=O)c2ccn(-c3ccc(F)cc3)n2)C1 (stereo not drawn),89.11
13,CC(C)(NCc1cccc(O)c1)c1ccc2c(c1)OCO2,4.523
14,CC(C)C(NC(=O)c1ccc(Cl)cc1Cl)C(=O)Nc1cnn(C)c1 (stereo not drawn),12.86
15,CCCc1cc(C(=O)Nc2nc(SC)ns2)[nH]n1,-43.27
16,CCCN1Cc2cc(Br)ccc2OCC1=O,11.44
17,Cc1cc(C(N)=O)ccc1NC(=O)N1CCN(c2cccs2)CC1,1.471
18,Cc1nc(C)n(CC2CN(Cc3cccs3)Cc3nccn3C2)n1.O=C(O)C(F)(F)F (stereo not drawn),12.7
19,CN(C)CCN(C)C[C@@H]1CN(Cc2cccc(O)c2)C[C@@H]1CO,-1.662
20,COc1ccc(CCNC2CCCN(c3ccc(C)nn3)C2)cc1 (stereo not drawn),-3.788
21,Br.Cc1cc(C)nc(NCCC(=O)NCCn2ccnc2C)n1,178
22,Cc1cc(NC(=O)N2CCC[C@@H]2CO)nn1-c1ccccc1Cl,-2.328
23,CC(C)NC(=O)[C@@H]1C[C@@H](N)CN1C(=O)c1cc2c([nH]c1=O)CCCC2,7.662
24,NC[C@H]1CC[C@H](C(NC(=O)CC2CCCC2)c2ccccn2)CC1 (stereo partly drawn),151
25,Cc1cc(CS(=O)(=O)N(C)C(C)c2ccc(Cl)cc2)on1 (stereo not drawn),1.246
26,CC/N=c1\nc(NCC)nc2n1C(O)(Nc1cc(C)ccc1C)CS2 (stereo not drawn),165.1

row,SMILES,Percent Effect [%]
1,CN1CCCC1CCn1ccnc1-c1nc2ccccc2[nH]1 (stereo not drawn),1.274
2,CC(=O)Nc1nc(C(=O)NC(C)c2cccnc2)cs1 (stereo not drawn),-4.684
3,Cc1cc(F)ccc1S(=O)(=O)NCc1[nH]ncc1Br,19.22
4,CNc1cc(N2CCCC2CNCc2c[nH]nc2C(C)(C)C)ncn1 (stereo not drawn),0.4855
5,CCCC(=O)N(C)Cc1nc(N2CCCC2)ncc1-c1ccncc1.Cl,137.6
6,Cc1cc(C(=O)N[C@@H]2CCNC[C@H]2O)ccc1Cl,-15.13
7,Cc1ocnc1C(=O)N(C)[C@@H]1CC[C@@H](n2ccnc2C)[C@@H]1O,115
8,NC(=O)NC(=O)CCn1ccc(-c2ccccc2)n1,-9.301
9,Cn1cc(C(NCc2ccc(F)cc2)c2cccc(F)c2)cn1 (stereo not drawn),-2.157
10,CCS(=O)(=O)N1CCCC(n2nnn(-c3ccccc3)c2=O)C1 (stereo not drawn),133
11,O=C(NC1CC1)N1CCc2ncnc(-c3ccncc3)c2CC1.O=C(O)C(F)(F)F,-17.44
12,COC(=O)[C@@H](NC(=O)c1coc(COc2cccc(F)c2)n1)C(C)C,-6.139
13,Cc1ncsc1-c1ccn(CC(=O)Nc2cnn(C)n2)n1,-5.489
14,CCC(Nc1ncccn1)c1cccnc1 (stereo not drawn),8.55
15,O=C(NCCc1nnc2n1CCC2)NCC1(c2ccccc2)CC1,95.51
16,Cc1nnc(CN(Cc2ccc(Cl)c(Cl)c2)C2CC2)o1,12.83
17,CN1CCN(c2cnn(CCn3cccn3)c(=O)c2)CC1,1.729
18,CC(C)N1CC2(CCC1=O)CCN(C(=O)c1cccc(F)c1F)CC2,-11.17
19,COc1cccc2c1OCC(CNc1ccc(C)nn1)C2 (stereo not drawn),-0.7094
20,Cc1cnn(CCC(=O)N2CCOC(c3nc(C(C)(C)C)n[nH]3)C2)c1 (stereo not drawn),0.508
21,Cc1cc(C)nc(Nc2nccnc2C2CCCN(C(CO)CO)C2)n1 (stereo not drawn),89.81
22,CCc1ccc(C(C)NC(=O)CN(C)Cc2ccc(C)o2)cc1 (stereo not drawn),6.981
23,Cc1cc(C)nc(N2C[C@H]3OC(=O)N(CCc4cccc(Cl)c4)[C@H]3C2)n1,-8.827
24,CCS(=O)(=O)N1CCc2ccc(NC(=O)NC(C)(C)C)cc21,107.2
25,CC(C)Cn1cnc(S(=O)(=O)NCCc2nnc3ccccn23)c1,8.202
26,Cc1nccn1CCCNC(=O)C1CCCCN1Cc1ccncc1 (stereo not drawn),-5.862

row,SMILES,Percent Effect [%]
1,O=C(NC1CC1)c1ccnc(N2CCOC(c3ccc(Cl)cc3)C2)c1 (stereo not drawn),-21.25
2,COC(=O)c1ccc(NC(=O)NC2CCc3[nH]ncc3C2)cc1 (stereo not drawn),-3.404
3,CN(C)C(=O)NCc1nnn2c1CN(CC1CCOCC1)CCC2.O=C(O)C(F)(F)F,4.127
4,CC(C#N)CNC(=O)Nc1ccc(-c2ccc[nH]2)cc1 (stereo not drawn),-13.54
5,Fc1ccc(OCCCNC2=NCCN2)cc1.I,63.04
6,O=C(c1cccc2c1OCCO2)N1CCCCC1Cn1cccn1 (stereo not drawn),4.366
7,CC1=C[C@@H](CN2CCN(C)CC2)[C@H](C(C)C)C[C@H]1Cc1nnc(C)o1,-4.667
8,Cc1nn(C)c2cnn(C(C)C(=O)NCc3cccnc3)c12 (stereo not drawn),10.06
9,O=C(N1CCOCC1)N1CCN(c2ccncc2Cl)CC1,-18.06
10,CC(C)N1CCOC[C@H]1c1nc(C(C)(C)C)c[nH]1,-12.91
11,Nc1cc2c(nn1)CCN(C(=O)c1cccc3c1OCO3)C2,99.08
12,CCN(CC)C(=O)N1CCN(CCc2ccncc2)CC1,2.653
13,O=C(CCCn1cncn1)N1CCC2(CCCNC2=O)C1 (stereo not drawn),-3.772
14,CCCSCC(=O)N1C[C@@H](NC(C)=O)[C@H](c2ccc(OC)cc2)C1,13.13
15,Cc1nn(C)c(C)c1C1CCCN1C(=O)CCCNc1ncccn1 (stereo not drawn),79.99
16,CC(C)c1ccc(C(O)CN2CCN(Cc3nccn3C)CC2)cc1 (stereo not drawn),94.53
17,COc1ccc(OC)c(C2CCN(C(=O)C3CCOCC3)C2)c1 (stereo not drawn),3.237
18,COc1coc(C(=O)Nc2nc(-c3ccccn3)cs2)cc1=O,131
19,CN(Cc1ccc(CCC(C)(C)O)cc1)Cc1cccc(O)c1,-7.089
20,Cc1cnn(C(C)C2CC2)c1NC(=O)c1cnccn1 (stereo not drawn),2.38
21,COc1ccc(C)cc1-c1[nH]c2ccccc2c1C(=O)O,86.15
22,CCC(CNC(=O)c1c(C)nn(C)c1OC)Oc1ccccc1 (stereo not drawn),-1.987
23,Cc1nc2c(N3CCC(O)(Cn4ccnc4)CC3)ncnc2o1,2.472
24,CC(C)NC(=O)N1CCOC2(CCCN(c3ncccc3F)C2)C1.O=C(O)C(F)(F)F (stereo not drawn),108.5
25,O=C(O)c1cc(S(=O)(=O)Nc2cccc(F)c2F)cc2c1OCCO2,134.3
26,Cc1ccc(CN2CCc3nc(C(C)C)nc(O)c3CC2)s1,101.1

row,SMILES,Percent Effect [%]
1,CCCS(=O)(=O)N1CCC2(CC1)CC(=O)N(CCCc1ccccc1)C2,8.339
2,CCCNC(=O)c1cc2c(s1)CCN2c1ncccn1,122.6
3,CC(CO)(NC(=O)Nc1nnc(C(F)F)s1)C1CC1 (stereo not drawn),-2.731
4,CC(C)CS(=O)(=O)CC(=O)NC1CCCCNC1=O (stereo not drawn),105
5,CCc1nc(CN2CCCC(NCCn3cncn3)C2)no1 (stereo not drawn),25.84
6,CC1(C(=O)NCc2cc(F)cc(F)c2)CCOCC1,100.6
7,O=C(CN1CCC(N2CCNC2=O)CC1)NCC(F)(F)F,-6.225
8,CC(C)c1nc(C2CCCN2c2ccnc(C3CCCC3)n2)no1 (stereo not drawn),0.08889
9,CC(c1ccc(F)c(F)c1)N1CCN(Cc2nccn2C)CC1 (stereo not drawn),-0.152
10,Cc1nc[nH]c1CN1CCCC(CNC(=O)c2ccncn2)C1 (stereo not drawn),-3.697
11,CCc1nccn1CCCNC(=O)CN1CCN(c2ncccn2)CC1,-11.95
12,Cc1noc(CNc2c(N3CCCC3)cccc2N2CCCC2)n1,12
13,COc1ccc(Br)c(C(=O)NCC2CCN(C(=O)c3ccoc3)CC2)c1,-6.269
14,CCCc1nnsc1C(=O)NCC1CCN(S(C)(=O)=O)CC1,-2.324
15,Cc1nn(C)c(C)c1NC(=O)CNC(c1ccc(F)cc1)C1CCC1 (stereo not drawn),19.96
16,CC(CS(C)(=O)=O)N(C(=O)c1ccc(Cl)s1)C1CC1 (stereo not drawn),-8.906
17,CCC(=O)N1CCC(Cc2cnc(Nc3cnccn3)cn2)CC1,88.17
18,Cc1ccc(S(=O)(=O)N2C[C@H](C3CC3)[C@@H](N)C2)cc1F,-0.3318
19,CC(=O)N1CCCN(C(=O)c2cnn(-c3ccccc3Cl)c2)CC1,140
20,CN(C)c1ccc(CNC(=O)Nc2ccc(S(=O)(=O)C(F)F)cc2)cc1,-8.512
21,CCc1ccc(NC(=O)CC2Cn3ncnc3NC2=O)cc1 (stereo not drawn),123.1
22,O=C(NC1CCN(c2ncccn2)CC1)c1cc2c([nH]c1=O)CCC2,7.428
23,O=C(O)C1(Oc2ccc3ccccc3c2)CCN(c2ccncc2)CC1,-19.78
24,CC(C)N(C)C(=O)Cn1ncc(N(C)CCc2ccccc2)cc1=O,-17.71
25,O=C(Nc1ccccc1)c1ccc(NCc2nccs2)nn1,3.378
